The values below come from PubChem BioAssay.

A short description of assay [1]: small molecules captured by biotinylated probe aFSTL3 – biochemical, small-molecule microarray, fluorescence 635/667, stem cell growth factor project, primary screen (AID 1064).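 Also: measures binding of the biotinylated anti-FSTL3 antibody to printed compounds.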 The conditions noted are these: higher = more signal.
Assay [2] is described as follows: binders from COS7 lysate, DM2A8 probe, primary screen, torsin A project, cell lysate, small-molecule microarray, fluorescence 635/667 (AID 1065). The conditions noted are these: higher = more signal, COS7 lysate expressing mutant human TOR1A.
Assay [3] in a line: small molecules captured by biotinylated probe aFGF2 – biochemical, small-molecule microarray, fluorescence 635/667, stem cell growth factor project, primary screen (AID 1067).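 Also: measures binding of biotinylated aFGF2 protein to printed compounds on slides; z-score merges feature fluorescence and signal-to-noise across triplicate slides.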 The conditions noted are these: higher = more signal.
Assay [4] can be described thus: small molecules captured by biotinylated probe aFGF10 – biochemical, small-molecule microarray, fluorescence 635/667, stem cell growth factor project, primary screen (AID 1071).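 Also: score merges 667 nm spot intensity and signal to noise from triplicate slides.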 The conditions noted are these: higher = more signal.
Assay [5] has as its target Neurogenic locus notch homolog protein 2 (Homo sapiens) (UniProt Q04721). Briefly: small molecules binding Notch2 protein – biochemical, small-molecule microarray, 635 nm fluorescence, stem cell growth factors, primary screen (AID 1073). The conditions noted are these: higher = more signal.
Assay [6] has as its target Pro-neuregulin-1, membrane-bound isoform (Homo sapiens) (UniProt Q02297). Briefly: small molecules binding neuregulin-1 protein – biochemical, small-molecule microarray, fluorescence 635/667, psychiatric disease protein project, primary screen (AID 1075).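 Also: score combines 667 nm spot fluorescence with signal to noise.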 The conditions noted are these: NRG1 binding, 635 nm fluorescence, higher = more signal.
Assay [7] concerns Neuregulin-1 EGF-like domain. Put plainly: small molecules binding NRG1 EGF domain – biochemical, small-molecule microarray, 635 nm fluorescence, primary screen (AID 1081).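 Also: binding of the protein to compounds printed on small-molecule microarray slides.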 The conditions noted are these: higher = more signal.
Assay [8] can be described thus: FRG1 expression reporter modulators in myotubes – cell-based, C2C12 myotubes, firefly/Renilla luciferase, luminescence, FRG1 inhibition for FSHD, primary screen (AID 1084). The conditions noted are these: FRG1 promoter luciferase, higher = more signal, called active from +8 up or from −8 down.
Assay [9] in a line: small molecules captured by biotinylated probe aFST – biochemical, small-molecule microarray, fluorescence 635/667, stem cell growth factor project, primary screen (AID 1086).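 Also: score merges 667 nm fluorescence with signal-to-noise of each printed compound spot.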 The conditions noted are these: higher = more signal.
Assay [10] can be described thus: binders of probe aHhip on microarray, primary screen, stem cell growth factor project, biochemical, small-molecule microarray, fluorescence 635/667 (AID 1087).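 Also: score merges spot fluorescence at 667nm with spot signal to noise ratio.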 The conditions noted are these: higher = more signal.

Active and inactive are the calls of the source.

Neurogenic locus notch homolog protein 2 (Homo sapiens), sequence (Q04721 whole entry, looked up, canonical isoform): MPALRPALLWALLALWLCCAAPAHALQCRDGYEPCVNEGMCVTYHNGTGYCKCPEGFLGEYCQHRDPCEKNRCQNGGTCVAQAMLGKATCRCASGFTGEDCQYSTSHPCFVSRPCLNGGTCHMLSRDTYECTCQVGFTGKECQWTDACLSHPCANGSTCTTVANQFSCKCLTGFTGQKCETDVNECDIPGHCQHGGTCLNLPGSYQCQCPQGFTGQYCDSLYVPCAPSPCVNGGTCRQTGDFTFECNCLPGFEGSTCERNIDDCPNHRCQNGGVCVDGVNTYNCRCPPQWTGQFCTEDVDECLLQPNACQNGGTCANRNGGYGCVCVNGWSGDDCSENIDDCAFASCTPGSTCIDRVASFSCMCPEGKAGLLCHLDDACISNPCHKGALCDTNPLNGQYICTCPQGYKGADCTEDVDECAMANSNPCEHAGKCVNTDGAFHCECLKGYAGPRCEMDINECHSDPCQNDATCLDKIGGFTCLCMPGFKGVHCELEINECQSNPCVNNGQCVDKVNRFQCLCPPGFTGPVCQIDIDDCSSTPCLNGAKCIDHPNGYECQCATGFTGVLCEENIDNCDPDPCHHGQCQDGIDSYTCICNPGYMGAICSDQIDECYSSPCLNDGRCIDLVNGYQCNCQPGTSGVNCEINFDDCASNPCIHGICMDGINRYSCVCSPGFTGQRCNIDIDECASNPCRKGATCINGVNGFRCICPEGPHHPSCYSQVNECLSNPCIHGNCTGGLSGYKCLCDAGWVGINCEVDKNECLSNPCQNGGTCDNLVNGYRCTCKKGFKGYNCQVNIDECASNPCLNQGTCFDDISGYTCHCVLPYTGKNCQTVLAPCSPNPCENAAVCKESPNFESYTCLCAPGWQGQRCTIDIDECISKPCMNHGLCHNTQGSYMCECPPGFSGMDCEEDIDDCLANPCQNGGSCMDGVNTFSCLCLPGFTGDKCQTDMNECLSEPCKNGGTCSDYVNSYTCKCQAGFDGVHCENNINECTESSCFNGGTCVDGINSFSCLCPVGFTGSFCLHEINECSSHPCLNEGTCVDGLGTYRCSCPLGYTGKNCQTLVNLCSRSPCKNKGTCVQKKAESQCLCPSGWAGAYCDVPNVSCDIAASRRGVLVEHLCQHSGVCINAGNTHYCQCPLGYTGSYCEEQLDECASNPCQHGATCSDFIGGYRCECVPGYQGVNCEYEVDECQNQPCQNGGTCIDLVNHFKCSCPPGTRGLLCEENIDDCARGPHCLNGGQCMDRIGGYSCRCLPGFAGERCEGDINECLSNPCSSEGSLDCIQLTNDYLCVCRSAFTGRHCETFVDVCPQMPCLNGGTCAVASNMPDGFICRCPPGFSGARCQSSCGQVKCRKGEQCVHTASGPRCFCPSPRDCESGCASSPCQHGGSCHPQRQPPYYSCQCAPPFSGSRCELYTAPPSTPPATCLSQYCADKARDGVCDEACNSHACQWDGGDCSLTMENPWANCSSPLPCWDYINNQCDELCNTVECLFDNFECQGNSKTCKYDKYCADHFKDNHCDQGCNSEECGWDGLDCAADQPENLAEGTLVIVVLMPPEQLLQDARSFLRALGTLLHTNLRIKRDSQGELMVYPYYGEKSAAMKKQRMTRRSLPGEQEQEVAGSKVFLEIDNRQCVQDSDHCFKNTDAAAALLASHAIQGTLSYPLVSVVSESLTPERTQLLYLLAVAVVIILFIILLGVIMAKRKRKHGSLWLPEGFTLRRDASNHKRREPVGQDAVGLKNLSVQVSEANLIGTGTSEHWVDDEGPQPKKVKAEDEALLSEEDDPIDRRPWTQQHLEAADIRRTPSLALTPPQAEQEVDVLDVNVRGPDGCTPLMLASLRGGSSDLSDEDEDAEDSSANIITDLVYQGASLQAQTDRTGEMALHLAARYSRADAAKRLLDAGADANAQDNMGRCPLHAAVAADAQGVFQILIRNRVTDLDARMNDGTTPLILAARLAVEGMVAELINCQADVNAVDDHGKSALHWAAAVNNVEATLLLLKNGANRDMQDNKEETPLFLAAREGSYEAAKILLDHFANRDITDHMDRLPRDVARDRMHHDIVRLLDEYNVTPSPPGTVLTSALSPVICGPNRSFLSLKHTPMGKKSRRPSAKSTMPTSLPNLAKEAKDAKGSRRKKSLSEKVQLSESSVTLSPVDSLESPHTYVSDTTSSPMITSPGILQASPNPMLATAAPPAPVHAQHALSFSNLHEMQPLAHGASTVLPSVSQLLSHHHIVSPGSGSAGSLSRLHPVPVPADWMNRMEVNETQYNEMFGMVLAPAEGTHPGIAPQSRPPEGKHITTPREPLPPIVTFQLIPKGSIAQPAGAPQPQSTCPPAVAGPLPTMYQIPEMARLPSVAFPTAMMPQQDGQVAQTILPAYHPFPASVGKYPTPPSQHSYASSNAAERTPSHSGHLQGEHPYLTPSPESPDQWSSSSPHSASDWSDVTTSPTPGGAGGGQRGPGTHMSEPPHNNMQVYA
Pro-neuregulin-1, membrane-bound isoform (Homo sapiens), sequence (Q02297 whole entry, looked up, the tested form may be a part, canonical isoform): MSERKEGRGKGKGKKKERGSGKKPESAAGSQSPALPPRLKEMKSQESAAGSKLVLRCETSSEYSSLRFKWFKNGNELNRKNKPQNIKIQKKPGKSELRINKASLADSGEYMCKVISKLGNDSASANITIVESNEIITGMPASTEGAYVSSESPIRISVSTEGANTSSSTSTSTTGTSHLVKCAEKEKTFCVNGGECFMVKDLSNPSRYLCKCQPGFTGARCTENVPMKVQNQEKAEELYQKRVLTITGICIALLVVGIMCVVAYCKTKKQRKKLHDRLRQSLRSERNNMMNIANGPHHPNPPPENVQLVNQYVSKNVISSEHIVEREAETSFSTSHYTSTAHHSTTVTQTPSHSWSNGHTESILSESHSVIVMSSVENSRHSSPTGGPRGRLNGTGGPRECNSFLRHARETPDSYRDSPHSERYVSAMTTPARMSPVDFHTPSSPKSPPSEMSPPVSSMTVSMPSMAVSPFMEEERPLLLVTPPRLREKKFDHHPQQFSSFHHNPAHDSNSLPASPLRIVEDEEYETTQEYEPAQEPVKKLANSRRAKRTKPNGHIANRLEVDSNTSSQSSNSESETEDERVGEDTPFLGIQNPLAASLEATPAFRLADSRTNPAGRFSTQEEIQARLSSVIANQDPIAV

With `CCN1C(=O)[C@H]2[C@H]3[C@H](O)[C@H](O)CC(=NOCC=C(C)CCC=C(C)C)[C@@H]3CC[C@H]2C1=O`, the composite z-score was -0.524 in assay [1]; 1.36 in assay [2]; -0.146 in assay [3]; 0.483 in assay [4]; 0.2 in assay [5]; -0.0702 in assay [6]. In addition, the composite z-score was 0.91 in assay [7], 0.774 in assay [9] and -0.0994 in assay [10]. In assay [8], the z-score was 0.256 (inactive).

Turning to `CC(CCN1CCCCc2nc(C)c(C)cc21)=NOC[C@@H](O)[C@H]1O[C@@H]2OC(C)(C)O[C@@H]2[C@H]1O`, the composite z-score in [1] is -0.368; in [2], 0.454; in assay [3], -0.138; in [4], 0.188; in assay [5], -0.224; in [6], 0.459. For the same compound, the composite z-score is 0.0465 in [7], -0.346 in assay [9] and -0.136 in [10]. Moreover, the z-score in assay [8] was 0.442 (inactive).

Regarding `COC(=O)[C@H](CCSC)NC(=O)CC=C[C@@H](C)CO`, the composite z-score in assay [1] is -0.738; in assay [2] it was 2.66; in assay [3], -0.123; in assay [4] it was 0.708; in assay [5], 0.175; in [6] it was -0.399. Moreover, the composite z-score in [7] turned out to be 0.818; in assay [9] it was 0.325; in assay [10], 0.484. For the same compound, the z-score in assay [8] was -0.202 (inactive).

For the compound `C[C@@H](c1ccccc1)N1C(=O)[C@H]2[C@H]3[C@H](O)[C@H](O)CC(=NNC(=O)OCc4ccccc4)[C@@H]3CC[C@H]2C1=O`, the composite z-score in assay [1] is -0.909; in assay [2] it was 2.62; in [3], -0.203; in assay [4], -0.261; in [5] it was -0.155; in assay [6], -0.536. The composite z-score was determined as 1.22 in assay [7], 0.0473 in assay [9] and 0.161 in assay [10]. Moreover, in [8], the z-score was -0.491 (inactive).

For the compound `CO[C@H]1COC(=O)CCC[C@H](C)[C@H](OC)COC(=O)CC=C[C@@H]1C`, the composite z-score in assay [1] is -0.535; in assay [2], 1.95; in assay [3], -0.142; in assay [4], -0.692; in assay [5] it was -0.497; in assay [6], -0.441. Also, the composite z-score in assay [7] is -0.291; in assay [9], -0.168; in [10], 0.0922. The z-score in assay [8] is -0.948 (inactive).

`C=CC[C@@H]1C=C[C@H](ON=C[C@@H](NS(=O)(=O)c2ccc(C)cc2)[C@H](C)C=CCC(=O)OC)[C@@H](CO)O1`: the composite z-score in assay [1] was -0.172; in assay [2], 0.571; in assay [3], -0.134; in assay [4] it was 0.2; in [5], -0.0681; in assay [6], -0.209. The composite z-score in assay [7] is 0.476; in assay [9], -0.0961; in assay [10], 0.289. In addition, the z-score in assay [8] was -0.0545 (inactive).

Consider `C=CC[C@@H]1C=C[C@H](ON=C(C)CCN2CCCCc3nc(C)c(C)cc32)[C@@H](CO)O1`, for which the composite z-score in assay [1] was 0.407; in [2] it was 1.57; in [3], -0.0704; in [4], 0.129; in assay [5], 0.145; in assay [6], 0.37. Also, the composite z-score in assay [7] worked out at 0.899; in [9] it was 0.238; in [10], 0.0053. For the same compound, the z-score in assay [8] was 0.389 (inactive).

As for `Cc1cc(C)c(-c2cc([C@H](C)ON=C[C@@H](C)[C@H](OCc3ccccc3)C(C)C)on2)c(C)c1`, the composite z-score in assay [1] was -0.355; in assay [2] it was 0.298; in assay [3], -0.0901; in assay [4] it was 0.0823; in [5] it was -0.637; in [6], -0.529. Moreover, the composite z-score was -1.22 in [7], -0.342 in assay [9] and 0.0505 in assay [10]. Besides, the z-score in [8] is 0.239 (inactive).

Take `CCCNC(=O)OC[C@H]1O[C@H](CCON=C[C@@H](NS(=O)(=O)c2ccc(C)cc2)[C@H](C)C=CCC(=O)OC)C=C[C@@H]1Oc1ccc(OC)cc1`: the composite z-score in assay [1] was -0.341; in [2] it was 0.724; in assay [3], -0.0425; in assay [4], -0.183; in [5] it was -0.127; in assay [6], -0.703. The composite z-score in [7] is -0.83; in [9], 0.118; in assay [10], -0.0994. In addition, the z-score in assay [8] is -0.122 (inactive).

Regarding `CCc1cc2c(nc1CC)CCN(CCC(C)=NOC(C)CN1CCCCc3nc(C)c(C)cc31)C2` (stereo not given), the composite z-score in assay [1] was -0.154; in assay [2], 1.24; in assay [3], -0.073; in assay [4] it was 0.541; in [5], 1.11; in [6], 0.946. Further, the composite z-score is 1.07 in [7], 0.544 in assay [9] and -0.174 in assay [10]. In addition, in assay [8], the z-score is 0.795 (inactive).

In the case of `O=C1C=C[C@@H](O)[C@@H]2[C@@H]3C(=O)N(c4cccc(Oc5ccccc5)c4)C(=O)[C@@H]3CC[C@@H]12`, the composite z-score in assay [1] was -0.575; in [2], -0.285; in [3], -0.0527; in assay [4] it was -0.102; in [5] it was 0.493; in assay [6] it was -0.04. The results for the composite z-score in assay [7], in [9] and in assay [10] were 0.588, 0.241 and -0.274, respectively. The z-score in assay [8] was 0.485 (inactive).

For `O=C1C2=CC[C@H]3C(=O)N(C[C@@H]4CCCO4)C(=O)[C@H]3[C@H]2[C@H](O)[C@@H]2O[C@H]12`, the composite z-score was -0.275 in assay [1]; 0.191 in assay [2]; -0.0878 in assay [3]; 0.111 in assay [4]; -0.0143 in assay [5]; -0.209 in [6]. The composite z-score in assay [7] was 0.75; in [9], -0.258; in [10], -0.145. The z-score in [8] was -1.42 (inactive).

For `COC(=O)CC=C1c2ccccc2[C@H](OC)[C@H]1C`, the composite z-score in assay [1] was -0.033; in assay [2] it was -0.113; in assay [3] it was -0.0044; in assay [4], 0.234; in assay [5] it was -0.0929; in assay [6], -0.395. Also, the composite z-score in assay [7] was -0.293; in assay [9] it was 0.137; in assay [10], -0.0296. The z-score in assay [8] is 0.009 (inactive).

On to `C[C@@H]1CC[C@H]2C(=O)OC(Cc3ccccc3)CN2[C@H]1c1ccc(Br)cc1` (stereo not given in full), for which the composite z-score in assay [1] is -0.438; in assay [2], -0.441; in [3] it was -0.156; in assay [4] it was 0.578; in assay [5], -0.125; in assay [6], 0.485. Also, the composite z-score in [7] is 1.01; in assay [9], -0.103; in [10], 0.0373. Also, in assay [8], the z-score is -0.156 (inactive).

As to `CC(CCN1CCc2nc(-c3ccccc3)c(-c3ccccc3)cc2C1)=NO[C@@H](C)c1cc(-c2c(C)cc(C)cc2C)no1`, the composite z-score in assay [1] is 0.037; in [2], 0.0468; in assay [3], -0.14; in assay [4], 0.155; in assay [5] it was -0.846; in assay [6], 0.129. The composite z-score is 0.55 in [7], 0.0035 in assay [9] and -0.13 in [10]. Moreover, in [8], the z-score is 0.687 (inactive).

Regarding `CCOC(=O)[C@H](CC(C)C)NC(=O)CCC1CC(OC(=O)NCCc2ccc(F)cc2)CC2(CCCC(COC(=O)NCCOC)O2)O1` (stereo not given in full), the composite z-score was 0.12 in assay [1]; 0.305 in [2]; -0.043 in assay [3]; 0.862 in assay [4]; 1.15 in assay [5]; 0.32 in assay [6]. The composite z-score in [7] came to 1.13; in [9], 0.158; in assay [10], 0.0092. Further, in assay [8], the z-score was 1.44 (inactive).

With `COC(=O)[C@H](C)NC(=O)CCC1CC(OC(=O)NCc2ccc3c(c2)OCO3)CC2(CCCC(COC(=O)NCCCN3CCCC3=O)O2)O1` (stereo not given in full), the composite z-score was -0.869 in [1]; 0.62 in [2]; -0.0397 in [3]; 0.469 in assay [4]; 0.829 in assay [5]; 0.357 in assay [6]. Also, the composite z-score in [7] worked out at 1.04; in assay [9], 1.3; in assay [10] it was 0.0373. Further, in assay [8], the z-score is -0.787 (inactive).
